Assay [1] in a line: compounds binding Alexa647 anti-His antibody – biochemical, small-molecule microarray, 635 nm fluorescence, artefact control for SMM control protein annotation, primary screen (AID 1128).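 Also: score merges feature fluorescence with signal-to-noise for each printed compound spot.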 Particulars: higher = more signal.
For assay [2], the system named is Human papillomavirus type 1a E7 protein (residues 1-88). Kind of assay: HPV1a E7 small-molecule binders, primary screen, biochemical, small-molecule microarray, residues 1-88, 635 nm (AID 1129). Particulars: small-molecule microarray binding, fluorescence 635 nm; higher = more signal.
Assay [3] has as its target Focal adhesion kinase 1 (Homo sapiens) (UniProt Q05397). Put plainly: PTK2 protein binding on printed compound slides – biochemical, small-molecule microarray, 635/667 nm fluorescence, BSA, DTT, primary screen (AID 1130).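 Also: composite of spot emission at 667 nm and signal to noise over triplicate slides.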 Particulars: 635 nm fluorescence, higher = more signal.
The subject of assay [4] is Fibrinogen (Alexa647-labelled). Kind of assay: Alexa647-fibrinogen binding to printed small molecules – biochemical, small-molecule microarray, 635/667 nm fluorescence, artefact control for SMM control-protein annotation, profiling panel (AID 1131).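 Also: z-score merges 667 nm fluorescence with per-spot signal-to-noise over triplicate slides.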 Particulars: fibrinogen-A647 binding fluorescence, higher = more signal.
In assay [5] the target is Follistatin (Homo sapiens) (UniProt P19883). Put plainly: FST protein binding to printed compounds – biochemical, small-molecule microarray, 635/667 nm fluorescence, primary screen (AID 1132). Particulars: 635 nm fluorescence, higher = more signal.
The target of assay [6] is Fibroblast growth factor 2 (Homo sapiens) (UniProt P09038). Put plainly: basic fibroblast growth factor binding to printed compounds – biochemical, small-molecule microarray, 635/667 nm fluorescence, primary screen (AID 1133). Particulars: FGF2, fluorescence 635/667, higher = more signal.
A short description of assay [7]: JC-1 mitochondrial potential readout, lung cancer cells – cell-based, A549, JC-1 fluorescence, basal, 24 h, 100 nL, profiling panel (AID 1138).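 Also: A549 lung adenocarcinoma cells under basal conditions with no added stimulus; test concentration not given here.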 Particulars: higher = more signal.
In the next assay the test system is Lefty1. Kind of assay: Lefty1 protein binding to printed compounds – biochemical, small-molecule microarray, 635/667 nm fluorescence, primary screen (AID 1139). Particulars: fluorescence 635/667, higher = more signal.
For assay [8], the system named is wheat germ agglutinin (Triticum aestivum), Alexa647-labelled. Kind of assay: Alexa647-WGA lectin binding to printed small molecules – biochemical, small-molecule microarray, 635/667 nm fluorescence, artefact control for SMM control-protein annotation, profiling panel (AID 1140).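 Also: score merges 667 nm feature emission with signal to noise over triplicate slides.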 Particulars: WGA-A647 binding, 635 nm fluorescence, higher = more signal.
Assay [9] concerns the target Luciferin 4-monooxygenase (Photinus pyralis) (UniProt P08659). Put plainly: inhibition of purified Photinus pyralis luciferase – biochemical, luminescence, purified enzyme, 2006 set, primary screen (AID 1141).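 Also: cell-free assay with purified firefly luciferase at 100 ng per well in PBS; test concentration not given here.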 Particulars: purified firefly luciferase, SteadyGlo luminescence, 30 min; higher = more signal, called active from +8 up or from −8 down.

Calls of active or inactive are those of the source.

Sequence of Focal adhesion kinase 1 (Homo sapiens) (Q05397 whole entry, looked up): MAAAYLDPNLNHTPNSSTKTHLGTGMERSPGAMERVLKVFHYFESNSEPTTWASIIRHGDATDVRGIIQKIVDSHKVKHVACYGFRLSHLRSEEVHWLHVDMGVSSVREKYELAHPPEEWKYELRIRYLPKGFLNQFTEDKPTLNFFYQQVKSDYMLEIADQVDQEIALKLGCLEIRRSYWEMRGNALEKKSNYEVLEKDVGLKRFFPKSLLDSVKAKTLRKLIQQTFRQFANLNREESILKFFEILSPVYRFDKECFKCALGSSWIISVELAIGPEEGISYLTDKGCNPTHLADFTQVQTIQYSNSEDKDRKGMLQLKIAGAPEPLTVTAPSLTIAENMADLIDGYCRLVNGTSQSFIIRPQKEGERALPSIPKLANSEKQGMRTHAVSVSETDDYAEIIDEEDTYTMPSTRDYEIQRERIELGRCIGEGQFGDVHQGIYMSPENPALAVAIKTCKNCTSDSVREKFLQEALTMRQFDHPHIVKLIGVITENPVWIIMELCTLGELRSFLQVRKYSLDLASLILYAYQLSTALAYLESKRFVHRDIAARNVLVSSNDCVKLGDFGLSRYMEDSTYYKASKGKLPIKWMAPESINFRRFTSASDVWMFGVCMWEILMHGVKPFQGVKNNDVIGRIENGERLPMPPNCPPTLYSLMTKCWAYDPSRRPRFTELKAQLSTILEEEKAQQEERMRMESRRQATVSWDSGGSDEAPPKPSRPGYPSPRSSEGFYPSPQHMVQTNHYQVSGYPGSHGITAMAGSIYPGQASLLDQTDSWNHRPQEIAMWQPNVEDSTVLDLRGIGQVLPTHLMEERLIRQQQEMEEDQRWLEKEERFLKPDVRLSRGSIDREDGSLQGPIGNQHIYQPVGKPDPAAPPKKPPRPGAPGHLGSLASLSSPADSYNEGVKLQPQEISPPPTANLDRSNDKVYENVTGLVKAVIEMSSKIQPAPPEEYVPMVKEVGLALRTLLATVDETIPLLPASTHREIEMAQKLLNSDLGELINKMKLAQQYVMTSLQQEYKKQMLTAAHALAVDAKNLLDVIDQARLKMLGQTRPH
Sequence of Follistatin (Homo sapiens) (P19883 whole entry, looked up): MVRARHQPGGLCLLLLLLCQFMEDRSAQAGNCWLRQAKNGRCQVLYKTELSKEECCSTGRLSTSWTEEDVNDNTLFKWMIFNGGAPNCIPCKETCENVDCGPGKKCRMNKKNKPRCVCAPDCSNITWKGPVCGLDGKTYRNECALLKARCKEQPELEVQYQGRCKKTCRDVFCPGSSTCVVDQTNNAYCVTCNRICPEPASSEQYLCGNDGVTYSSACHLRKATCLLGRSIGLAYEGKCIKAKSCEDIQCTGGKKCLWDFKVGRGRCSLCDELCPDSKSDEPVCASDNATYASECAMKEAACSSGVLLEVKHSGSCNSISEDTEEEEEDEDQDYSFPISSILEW
Sequence of Fibroblast growth factor 2 (Homo sapiens) (P09038 whole entry, looked up): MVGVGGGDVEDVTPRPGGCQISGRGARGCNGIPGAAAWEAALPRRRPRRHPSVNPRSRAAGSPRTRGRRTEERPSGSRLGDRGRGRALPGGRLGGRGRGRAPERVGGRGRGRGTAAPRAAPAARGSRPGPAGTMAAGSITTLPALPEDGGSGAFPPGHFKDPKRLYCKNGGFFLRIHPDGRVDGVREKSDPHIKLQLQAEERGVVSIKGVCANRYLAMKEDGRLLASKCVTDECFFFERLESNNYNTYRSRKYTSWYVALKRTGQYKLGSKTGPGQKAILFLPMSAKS
Sequence of Luciferin 4-monooxygenase (Photinus pyralis) (P08659 whole entry, looked up): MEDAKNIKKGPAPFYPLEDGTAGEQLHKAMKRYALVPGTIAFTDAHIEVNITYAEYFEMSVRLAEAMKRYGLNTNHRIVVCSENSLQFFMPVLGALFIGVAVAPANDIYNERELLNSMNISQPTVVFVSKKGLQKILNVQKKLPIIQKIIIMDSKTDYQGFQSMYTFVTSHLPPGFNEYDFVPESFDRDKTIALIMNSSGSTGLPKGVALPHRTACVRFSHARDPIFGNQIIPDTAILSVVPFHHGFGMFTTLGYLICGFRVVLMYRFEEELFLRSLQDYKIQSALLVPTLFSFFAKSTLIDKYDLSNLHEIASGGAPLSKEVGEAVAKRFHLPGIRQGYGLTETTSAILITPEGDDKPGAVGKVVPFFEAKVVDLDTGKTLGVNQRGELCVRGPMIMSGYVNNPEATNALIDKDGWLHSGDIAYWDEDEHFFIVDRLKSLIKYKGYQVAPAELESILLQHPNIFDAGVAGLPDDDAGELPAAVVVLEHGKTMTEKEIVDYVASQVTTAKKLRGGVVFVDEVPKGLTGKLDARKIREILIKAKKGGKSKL

Consider `CCOC(=O)C1=C[C@@H](CC)N(S(=O)(=O)c2ccc(C)cc2)[C@H]1c1ccccc1`, for which the composite z-score worked out at 0.862 in [1]; 1.21 in assay [2]; 1.33 in assay [3]; 0.928 in [4]; 0.431 in assay [5]; 0.261 in assay [6]. Further, the values for the composite z-score (in the assay on Lefty1; in [8]) were 0.0048 and 0.749, respectively. Further, the z-score in assay [7] is 2.94; in assay [9], 2.12 (inactive).

`C=CC[C@]1(C(=O)N2CCOCC2)N=C(c2ccc(OCCCO)cc2)O[C@H]1c1ccccc1`: the composite z-score in assay [1] amounted to 1.69; in assay [2] it was 1.22; in assay [3] it was 0.602; in assay [4] it was 0.866; in [5], 0.401; in assay [6] it was 0.12. The composite z-score is -0.781 with Lefty1 and 1.28 in assay [8]. Also, the z-score is 0.409 in assay [7] and 1.25 (inactive) in assay [9].

With `C=CCOC(=O)[C@H]1[C@@H]2C(=O)O[C@@H](c3ccccc3)[C@@H](c3ccccc3)N2[C@@H](c2ccc(OCCOC(=O)[C@@H]3C[C@@H]4C(=O)N5CCC[C@H]5C(=O)N4[C@@H]3c3ccc(O)cc3)cc2)[C@]12C(=O)Nc1ccccc12`, the composite z-score in assay [1] is 1.16; in assay [2], 1.18; in assay [3], 0.109; in assay [4] it was 0.655; in assay [5], 1.39; in [6], 1.35. The composite z-score was 1.04 in the assay with Lefty1 and 0.77 in [8]. Besides, the z-score is -1.19 in assay [7] and -0.354 (inactive) in [9].

For `COCCCNC(=O)[C@@]1(c2ccc([N+](=O)[O-])cc2)CC(=O)N(CC23CC4CC(CC(C4)C2)C3)[C@@H]1c1ccc(CO)cc1`, the composite z-score turned out to be 0.344 in assay [1]; 1.18 in [2]; 0.745 in assay [3]; 0.799 in assay [4]; 1.27 in [5]; 1.62 in assay [6]. The composite z-score came to 0.983 in the assay with Lefty1 and 0.203 in assay [8]. In addition, the results for the z-score in assay [7] and in assay [9] were 0.846 and 0.183 (inactive), respectively.

As for `COc1ccc([Si](C)(C)[C@@H]2[C@@H](CCn3cc([C@H](O)c4ccccc4)nn3)O[C@]3(C(=O)N(Cc4cccc(N5CCOC5=O)c4)c4ccccc43)[C@H]2C)cc1`, the composite z-score in [1] is -1.11; in assay [2], -0.576; in [3], -0.753; in assay [4], -1.23; in [5] it was -1.68; in assay [6] it was -0.977. For the same compound, the composite z-score with Lefty1 is -1.31; in [8] it was -0.452. The values for the z-score in assay [7] and in [9] were 2.14 and -1.5 (inactive), respectively.

Consider `C=CCNC(=O)[C@H]1[C@@H]2C(=O)O[C@@H](c3ccccc3)[C@@H](c3ccccc3)N2[C@@H](c2ccc(O)cc2)[C@]12C(=O)N(C(=O)OCCOC)c1ccc(C#CCCO)cc12`, for which the composite z-score was 1.03 in assay [1]; -0.0757 in assay [2]; 0.38 in assay [3]; 0.288 in assay [4]; 0.448 in assay [5]; 0.748 in assay [6]. Moreover, the composite z-score in the assay on Lefty1 was -0.0874; in assay [8], -0.163. The z-score in [7] is 0.956; in [9], -0.923 (inactive).

On to `N[C@@H](Cc1ccccc1)Cn1cc(-c2ccccc2)nn1`, for which the composite z-score is -0.0727 in [1]; 0.184 in assay [2]; -0.0983 in assay [3]; 0.274 in assay [4]; 0.219 in assay [5]; -0.311 in [6]. For the same compound, the composite z-score in the assay with Lefty1 is -0.155; in [8] it was 0.441. Besides, the z-score in assay [7] is 0.805; in assay [9], -1.32 (inactive).

As for `CC(C)N1CC=CC23O[C@@H]4C=CCOC(=O)[C@@H]4[C@H]2C(=O)N(CCO)[C@@H]3C1=O` (stereo not given in full), the composite z-score in assay [1] was 0.386; in assay [2], -0.586; in assay [3] it was -0.346; in [4], -0.766; in assay [5], -0.22; in [6], -1.33. The composite z-score with Lefty1 is 0.103; in assay [8], -0.249. Further, the z-score in assay [7] was -0.346; in assay [9], -0.0322 (inactive).

Consider `Cc1cc(C)cc(N2C(=O)CS(=O)(=O)C2c2cccc([N+](=O)[O-])c2)c1` (stereo not given), for which the composite z-score in assay [1] turned out to be 1.11; in assay [2] it was 0.632; in assay [3] it was 0.894; in assay [4] it was 0.829; in [5] it was 0.508; in [6], 0.126. Moreover, the composite z-score in the assay with Lefty1 is 0.874; in assay [8] it was 0.841. Moreover, the z-score in assay [7] was 0.382; in [9] it was -0.273 (inactive).

Turning to `COC(=O)[C@@]1(Cc2ccccc2)[C@H]2c3cc(C(=O)N4CCCC4)n(Cc4ccc(C)o4)c3C[C@H]2CN1C(=O)c1ccccc1`, the composite z-score in assay [1] was 0.195; in [2], 1.22; in [3], 0.752; in assay [4] it was -0.809; in [5] it was -0.0668; in [6], -0.675. The values for the composite z-score (with Lefty1; in assay [8]) were -0.0201 and 1.18, respectively. The z-score in assay [7] was 0.337; in assay [9], -2.68 (inactive).

Regarding `Cc1ccc(S[C@]2(C(=O)NCC(C)C)CC(=O)N(Cc3ccccc3)[C@@H]2c2ccc(CO)cc2I)cc1`, the composite z-score in assay [1] is 1.38; in assay [2], 0.904; in [3] it was 0.139; in assay [4], 0.312; in [5] it was 1.27; in [6], 0.564. The composite z-score with Lefty1 was 0.536; in assay [8], 0.503. The z-score was 1.03 in assay [7] and -0.56 (inactive) in [9].

For the compound `COCC(=C=CC[C@H](O)c1ccc(OCCO)cc1)C[C@H](O)c1cc(Cl)cc(Cl)c1O`, the composite z-score was 0.773 in assay [1]; 0.907 in assay [2]; -0.427 in assay [3]; 0.799 in assay [4]; 1.38 in assay [5]; 1.4 in [6]. Moreover, the composite z-score in the assay with Lefty1 was 1.47; in assay [8] it was 0.0552. The z-score is 0.268 in assay [7] and -0.846 (inactive) in [9].

For the compound `O=C1OCCC=C[C@H]2OC34C=CCN(Cc5ccccc5)C(=O)[C@H]3N(CCCO)C(=O)[C@@H]4C12` (stereo not given in full), the composite z-score in assay [1] was 1.76; in [2] it was -1.17; in assay [3] it was -0.0769; in [4] it was -0.887; in assay [5], -0.145; in [6], -0.349. The composite z-score in the assay on Lefty1 was 0.181; in assay [8], -0.194. The z-score was -0.778 in assay [7] and 0.0952 (inactive) in assay [9].

In the case of `[N-]=[N+]=NCc1ccccc1[C@@H]1OC(c2ccc(OCCCO)cc2)=N[C@]1(Cc1ccccc1)C(=O)N1CCCCC1`, the composite z-score was 2.4 in assay [1]; 1.2 in [2]; 0.0473 in assay [3]; 0.39 in [4]; 1.41 in [5]; 1.55 in assay [6]. Also, the composite z-score in the assay with Lefty1 was -0.0101; in [8] it was 0.903. For the same compound, the z-score in [7] was 2.06; in assay [9], -1.22 (inactive).

The record behind these values is PubChem BioAssay.
